Tests used:
Test in all cases: DAPPL (digital affinity profiling via proximity ligation, sequencing); 10 mM Tris-HCl pH 7.5, 50 mM NaCl, 1 mM DTT, 4% glycerol, room temperature, 30 min; GST-TFs on glutathione beads, 16-mer random dsDNA library, 0.1% formaldehyde crosslink after washing; high values mean tight binding
FEV = target: T1, FEV (Homo sapiens, UniProt Q99581 1-238); conditions: protein: recombinant; tags: N-terminal GST; dsDNA, one strand shown
T1 sequence: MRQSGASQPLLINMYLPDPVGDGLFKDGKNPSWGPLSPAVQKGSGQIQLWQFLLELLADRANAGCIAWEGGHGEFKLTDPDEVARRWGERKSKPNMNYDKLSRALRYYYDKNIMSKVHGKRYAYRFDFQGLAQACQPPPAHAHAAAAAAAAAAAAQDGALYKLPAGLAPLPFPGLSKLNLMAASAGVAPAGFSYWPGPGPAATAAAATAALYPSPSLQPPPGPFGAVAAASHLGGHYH
Summary of the method: (§1)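 Yeast served to express human transcription factors as GST fusions, which were then captured on glutathione beads and labelled with DNA barcodes. Pooled with a tag-only sample, they were incubated with 200 nmole of a 16-mer random double-stranded DNA library for 30 min at room temperature in Tris/NaCl/DTT/glycerol buffer, washed, crosslinked with 0.1% formaldehyde, ligated by proximity, amplified by PCR and sequenced. Dividing each hexamer's read frequency for a factor by its frequency for the tag-only sample gives the binding signal.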

ETV5 = ETV5 (Homo sapiens, UniProt P41161 1-510); conditions: protein: recombinant; tags: N-terminal GST; dsDNA, one strand shown
Chain of ETV5 (P41161 whole entry): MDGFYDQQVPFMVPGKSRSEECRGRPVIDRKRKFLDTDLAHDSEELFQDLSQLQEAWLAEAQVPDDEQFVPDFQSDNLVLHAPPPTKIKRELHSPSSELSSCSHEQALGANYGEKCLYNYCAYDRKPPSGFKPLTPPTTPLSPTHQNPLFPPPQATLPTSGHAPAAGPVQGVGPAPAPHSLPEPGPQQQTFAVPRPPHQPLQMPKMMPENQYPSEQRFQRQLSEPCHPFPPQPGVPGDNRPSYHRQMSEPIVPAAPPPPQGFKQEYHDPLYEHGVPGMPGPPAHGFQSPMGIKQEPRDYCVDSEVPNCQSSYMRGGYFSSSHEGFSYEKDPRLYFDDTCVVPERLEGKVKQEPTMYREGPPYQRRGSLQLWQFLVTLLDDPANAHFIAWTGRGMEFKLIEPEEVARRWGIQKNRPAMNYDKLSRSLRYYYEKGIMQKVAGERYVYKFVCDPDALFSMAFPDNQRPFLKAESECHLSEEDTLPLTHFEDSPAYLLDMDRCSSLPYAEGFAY
Summary of the method: as §1

HSF1 = HSF1 (Homo sapiens, UniProt Q00613 1-529); conditions: protein: recombinant; tags: N-terminal GST; chain copies: 3; dsDNA, one strand shown
Chain of HSF1 (Q00613 whole entry): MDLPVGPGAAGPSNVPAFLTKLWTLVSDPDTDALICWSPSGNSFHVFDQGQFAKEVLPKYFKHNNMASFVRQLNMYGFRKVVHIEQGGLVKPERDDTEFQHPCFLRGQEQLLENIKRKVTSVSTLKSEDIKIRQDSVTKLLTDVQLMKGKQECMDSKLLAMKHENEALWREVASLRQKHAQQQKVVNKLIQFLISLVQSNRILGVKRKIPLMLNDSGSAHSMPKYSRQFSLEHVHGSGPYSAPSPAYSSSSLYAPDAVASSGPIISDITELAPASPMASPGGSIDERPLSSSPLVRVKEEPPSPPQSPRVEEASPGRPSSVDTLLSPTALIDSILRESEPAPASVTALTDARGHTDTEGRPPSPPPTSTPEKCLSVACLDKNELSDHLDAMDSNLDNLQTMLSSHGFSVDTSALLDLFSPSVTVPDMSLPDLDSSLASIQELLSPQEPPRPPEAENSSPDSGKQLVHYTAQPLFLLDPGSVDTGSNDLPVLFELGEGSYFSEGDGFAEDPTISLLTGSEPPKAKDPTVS
Summary of the method: as §1

SPIC = target: T2, SPIC (Homo sapiens, UniProt Q8N5J4 1-248); conditions: protein: recombinant; tags: N-terminal GST; dsDNA, one strand shown
T2 sequence: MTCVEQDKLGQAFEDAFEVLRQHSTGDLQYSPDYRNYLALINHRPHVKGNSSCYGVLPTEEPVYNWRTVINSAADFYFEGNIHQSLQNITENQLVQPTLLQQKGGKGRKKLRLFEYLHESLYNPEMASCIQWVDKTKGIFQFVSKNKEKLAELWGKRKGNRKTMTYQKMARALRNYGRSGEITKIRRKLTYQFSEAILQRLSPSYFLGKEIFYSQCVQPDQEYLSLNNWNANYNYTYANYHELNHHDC
Summary of the method: as §1

ELF4 = ELF4 (Homo sapiens, UniProt Q99607 1-663); conditions: protein: recombinant; tags: N-terminal GST; dsDNA, one strand shown
Chain of ELF4 (Q99607 whole entry): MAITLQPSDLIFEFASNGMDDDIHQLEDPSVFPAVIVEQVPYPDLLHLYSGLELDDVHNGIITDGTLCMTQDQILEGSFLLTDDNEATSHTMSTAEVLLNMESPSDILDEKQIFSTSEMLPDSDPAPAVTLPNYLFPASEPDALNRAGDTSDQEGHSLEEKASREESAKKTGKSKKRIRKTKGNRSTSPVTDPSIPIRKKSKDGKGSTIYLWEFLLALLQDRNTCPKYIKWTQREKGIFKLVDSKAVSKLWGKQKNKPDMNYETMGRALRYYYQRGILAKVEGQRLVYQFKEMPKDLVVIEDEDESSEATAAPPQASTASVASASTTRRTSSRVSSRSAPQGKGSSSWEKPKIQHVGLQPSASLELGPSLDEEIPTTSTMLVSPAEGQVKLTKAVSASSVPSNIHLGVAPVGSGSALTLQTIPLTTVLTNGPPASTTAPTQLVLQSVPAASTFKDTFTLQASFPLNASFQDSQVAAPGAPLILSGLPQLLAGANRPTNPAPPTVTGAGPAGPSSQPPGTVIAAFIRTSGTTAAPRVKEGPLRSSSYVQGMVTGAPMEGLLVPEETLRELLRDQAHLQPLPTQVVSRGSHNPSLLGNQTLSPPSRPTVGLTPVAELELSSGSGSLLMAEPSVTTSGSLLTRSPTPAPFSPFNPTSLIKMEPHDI
Summary of the method: as §1

ELK4 = target: T3, ELK4 (Homo sapiens, UniProt P28324-2 1-405); conditions: protein: recombinant; tags: N-terminal GST; dsDNA, one strand shown
T3 sequence: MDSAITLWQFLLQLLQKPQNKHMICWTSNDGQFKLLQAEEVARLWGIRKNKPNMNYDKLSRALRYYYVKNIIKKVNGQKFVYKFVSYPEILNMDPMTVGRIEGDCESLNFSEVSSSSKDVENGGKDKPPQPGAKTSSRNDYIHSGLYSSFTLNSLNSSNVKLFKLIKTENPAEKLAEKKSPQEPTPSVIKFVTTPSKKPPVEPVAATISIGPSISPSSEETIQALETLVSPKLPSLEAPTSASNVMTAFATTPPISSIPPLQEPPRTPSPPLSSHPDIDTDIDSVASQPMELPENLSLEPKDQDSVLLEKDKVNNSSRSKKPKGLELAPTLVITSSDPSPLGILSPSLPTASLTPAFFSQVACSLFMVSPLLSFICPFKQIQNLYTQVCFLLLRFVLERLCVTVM
Summary of the method: as §1

ETV2 = target: T4, ETV2 (Homo sapiens, UniProt O00321 1-342); conditions: protein: recombinant; tags: N-terminal GST; dsDNA, one strand shown
T4 sequence: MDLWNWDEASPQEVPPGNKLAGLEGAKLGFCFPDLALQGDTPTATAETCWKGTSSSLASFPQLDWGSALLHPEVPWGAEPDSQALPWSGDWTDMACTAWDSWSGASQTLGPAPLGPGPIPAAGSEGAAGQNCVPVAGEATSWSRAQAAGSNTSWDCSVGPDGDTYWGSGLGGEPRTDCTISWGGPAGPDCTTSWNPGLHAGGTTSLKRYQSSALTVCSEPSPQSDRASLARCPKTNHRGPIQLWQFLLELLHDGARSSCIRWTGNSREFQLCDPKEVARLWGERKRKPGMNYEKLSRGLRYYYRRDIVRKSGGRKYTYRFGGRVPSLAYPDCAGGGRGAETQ
Summary of the method: as §1

ELF3 = target: T5, ELF3 (Homo sapiens, UniProt P78545 1-371); conditions: protein: recombinant; tags: N-terminal GST; dsDNA, one strand shown
T5 sequence: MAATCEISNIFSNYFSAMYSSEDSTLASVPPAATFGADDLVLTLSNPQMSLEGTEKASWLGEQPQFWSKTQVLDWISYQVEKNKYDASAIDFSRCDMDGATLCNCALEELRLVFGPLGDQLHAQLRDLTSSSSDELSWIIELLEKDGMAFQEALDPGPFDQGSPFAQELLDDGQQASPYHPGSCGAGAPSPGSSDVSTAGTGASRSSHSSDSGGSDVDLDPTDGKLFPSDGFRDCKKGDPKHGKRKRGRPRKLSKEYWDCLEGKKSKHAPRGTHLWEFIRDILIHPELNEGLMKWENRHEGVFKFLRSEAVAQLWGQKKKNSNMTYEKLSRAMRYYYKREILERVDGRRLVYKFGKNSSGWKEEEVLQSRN
Summary of the method: as §1

CRX = CRX (Homo sapiens, UniProt O43186 1-299); conditions: protein: recombinant; tags: N-terminal GST; dsDNA, one strand shown
Chain of CRX (O43186 whole entry): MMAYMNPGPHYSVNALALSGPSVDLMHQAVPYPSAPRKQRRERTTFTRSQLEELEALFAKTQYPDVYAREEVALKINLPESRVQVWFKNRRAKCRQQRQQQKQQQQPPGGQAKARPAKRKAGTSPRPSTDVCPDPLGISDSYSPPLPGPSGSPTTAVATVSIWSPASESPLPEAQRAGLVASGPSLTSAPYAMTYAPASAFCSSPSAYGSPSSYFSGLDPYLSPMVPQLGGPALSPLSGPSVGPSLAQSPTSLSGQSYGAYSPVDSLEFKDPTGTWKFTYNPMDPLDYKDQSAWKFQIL
Summary of the method: as §1

ETV1 = ETV1 (Homo sapiens, UniProt P50549 1-477); conditions: protein: recombinant; tags: N-terminal GST; dsDNA, one strand shown
Chain of ETV1 (P50549 whole entry): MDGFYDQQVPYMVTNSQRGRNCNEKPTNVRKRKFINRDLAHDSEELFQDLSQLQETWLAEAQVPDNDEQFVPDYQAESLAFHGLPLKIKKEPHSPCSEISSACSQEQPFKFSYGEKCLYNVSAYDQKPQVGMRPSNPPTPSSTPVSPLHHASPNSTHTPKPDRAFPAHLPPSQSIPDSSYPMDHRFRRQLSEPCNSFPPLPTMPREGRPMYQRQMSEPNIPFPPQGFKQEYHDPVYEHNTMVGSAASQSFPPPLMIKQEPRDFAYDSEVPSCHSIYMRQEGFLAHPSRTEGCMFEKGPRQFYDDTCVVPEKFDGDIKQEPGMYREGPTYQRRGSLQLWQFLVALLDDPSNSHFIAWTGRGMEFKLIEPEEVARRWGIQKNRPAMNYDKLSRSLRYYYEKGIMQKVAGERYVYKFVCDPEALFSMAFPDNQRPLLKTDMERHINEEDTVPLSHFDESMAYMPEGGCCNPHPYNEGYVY
Summary of the method: as §1

In the case of GCTGTA, the binding signal (FEV) is reported as 1.15 fold enrichment (6-mer frequency, TF over GST control), the binding signal (ETV5) is reported as 1.06 fold enrichment (6-mer frequency, TF over GST control) and the binding signal (HSF1) is reported as 1 fold enrichment (6-mer frequency, TF over GST control). For the same sequence, the binding signal (SPIC) was 1.36 fold enrichment (6-mer frequency, TF over GST control), the binding signal (ELF4) was 1.08 fold enrichment (6-mer frequency, TF over GST control) and the binding signal (ELK4) was 1.09 fold enrichment (6-mer frequency, TF over GST control). The binding signal (ETV2) was 1.08 fold enrichment (6-mer frequency, TF over GST control), the binding signal (ELF3) was 1.07 fold enrichment (6-mer frequency, TF over GST control) and the binding signal (CRX) was 1.02 fold enrichment (6-mer frequency, TF over GST control). For the same sequence, the binding signal (ETV1) was 1.06 fold enrichment (6-mer frequency, TF over GST control).

With CTCTAA the binding signal (FEV) was 1.29 fold enrichment (6-mer frequency, TF over GST control), the binding signal (ETV5) was 1.37 fold enrichment (6-mer frequency, TF over GST control) and the binding signal (HSF1) was 1.49 fold enrichment (6-mer frequency, TF over GST control). For the same sequence, the binding signal (SPIC) was 1.6 fold enrichment (6-mer frequency, TF over GST control), the binding signal (ELF4) was 1.31 fold enrichment (6-mer frequency, TF over GST control) and the binding signal (ELK4) was 1.22 fold enrichment (6-mer frequency, TF over GST control). For the same sequence, the binding signal (ETV2) was 1.37 fold enrichment (6-mer frequency, TF over GST control), the binding signal (ELF3) was 1.5 fold enrichment (6-mer frequency, TF over GST control) and the binding signal (CRX) was 2 fold enrichment (6-mer frequency, TF over GST control). For the same sequence, the binding signal (ETV1) was 1.32 fold enrichment (6-mer frequency, TF over GST control).

With TACACA the binding signal (FEV) was 1.21 fold enrichment (6-mer frequency, TF over GST control), the binding signal (ETV5) was 1.2 fold enrichment (6-mer frequency, TF over GST control) and the binding signal (HSF1) was 1.05 fold enrichment (6-mer frequency, TF over GST control). For the same sequence, the binding signal (SPIC) was 1.35 fold enrichment (6-mer frequency, TF over GST control), the binding signal (ELF4) was 1.2 fold enrichment (6-mer frequency, TF over GST control) and the binding signal (ELK4) was 1.26 fold enrichment (6-mer frequency, TF over GST control). For the same sequence, the binding signal (ETV2) was 1.12 fold enrichment (6-mer frequency, TF over GST control), the binding signal (ELF3) was 1.22 fold enrichment (6-mer frequency, TF over GST control) and the binding signal (CRX) was 1.09 fold enrichment (6-mer frequency, TF over GST control). For the same sequence, the binding signal (ETV1) was 1.2 fold enrichment (6-mer frequency, TF over GST control).

TTGATT was tested, and the binding signal (FEV) was 1.18 fold enrichment (6-mer frequency, TF over GST control), the binding signal (ETV5) was 1.14 fold enrichment (6-mer frequency, TF over GST control) and the binding signal (HSF1) was 1.32 fold enrichment (6-mer frequency, TF over GST control). The binding signal (SPIC) was 1.35 fold enrichment (6-mer frequency, TF over GST control), the binding signal (ELF4) was 1.25 fold enrichment (6-mer frequency, TF over GST control) and the binding signal (ELK4) was 1.29 fold enrichment (6-mer frequency, TF over GST control). For the same sequence, the binding signal (ETV2) was 1.32 fold enrichment (6-mer frequency, TF over GST control), the binding signal (ELF3) was 1.25 fold enrichment (6-mer frequency, TF over GST control) and the binding signal (CRX) was 1.48 fold enrichment (6-mer frequency, TF over GST control). The binding signal (ETV1) was 1.27 fold enrichment (6-mer frequency, TF over GST control).

With AAGCTT the binding signal (FEV) was 1.16 fold enrichment (6-mer frequency, TF over GST control), the binding signal (ETV5) was 1.25 fold enrichment (6-mer frequency, TF over GST control) and the binding signal (HSF1) was 1.84 fold enrichment (6-mer frequency, TF over GST control). The binding signal (SPIC) was 1.24 fold enrichment (6-mer frequency, TF over GST control), the binding signal (ELF4) was 1.25 fold enrichment (6-mer frequency, TF over GST control) and the binding signal (ELK4) was 1.39 fold enrichment (6-mer frequency, TF over GST control). For the same sequence, the binding signal (ETV2) was 1.31 fold enrichment (6-mer frequency, TF over GST control), the binding signal (ELF3) was 1.29 fold enrichment (6-mer frequency, TF over GST control) and the binding signal (CRX) was 2.33 fold enrichment (6-mer frequency, TF over GST control). The binding signal (ETV1) was 1.31 fold enrichment (6-mer frequency, TF over GST control).

For CACTTG, the binding signal (FEV) was 1.33 fold enrichment (6-mer frequency, TF over GST control), the binding signal (ETV5) was 1.41 fold enrichment (6-mer frequency, TF over GST control) and the binding signal (HSF1) was 1.12 fold enrichment (6-mer frequency, TF over GST control). The binding signal (SPIC) was 1.12 fold enrichment (6-mer frequency, TF over GST control), the binding signal (ELF4) was 1.45 fold enrichment (6-mer frequency, TF over GST control) and the binding signal (ELK4) was 1.43 fold enrichment (6-mer frequency, TF over GST control). For the same sequence, the binding signal (ETV2) was 1.36 fold enrichment (6-mer frequency, TF over GST control), the binding signal (ELF3) was 1.41 fold enrichment (6-mer frequency, TF over GST control) and the binding signal (CRX) was 1.1 fold enrichment (6-mer frequency, TF over GST control). For the same sequence, the binding signal (ETV1) was 1.36 fold enrichment (6-mer frequency, TF over GST control).

For TAATGG, the binding signal (FEV) was 1.25 fold enrichment (6-mer frequency, TF over GST control), the binding signal (ETV5) was 1.35 fold enrichment (6-mer frequency, TF over GST control) and the binding signal (HSF1) was 1.46 fold enrichment (6-mer frequency, TF over GST control). For the same sequence, the binding signal (SPIC) was 1.34 fold enrichment (6-mer frequency, TF over GST control), the binding signal (ELF4) was 1.3 fold enrichment (6-mer frequency, TF over GST control) and the binding signal (ELK4) was 1.3 fold enrichment (6-mer frequency, TF over GST control). The binding signal (ETV2) was 1.09 fold enrichment (6-mer frequency, TF over GST control), the binding signal (ELF3) was 1.31 fold enrichment (6-mer frequency, TF over GST control) and the binding signal (CRX) was 1.64 fold enrichment (6-mer frequency, TF over GST control). For the same sequence, the binding signal (ETV1) was 1.45 fold enrichment (6-mer frequency, TF over GST control).

In the case of CCTCTT, the binding signal (FEV) is reported as 1.58 fold enrichment (6-mer frequency, TF over GST control), the binding signal (ETV5) is reported as 1.68 fold enrichment (6-mer frequency, TF over GST control) and the binding signal (HSF1) is reported as 1.4 fold enrichment (6-mer frequency, TF over GST control). The binding signal (SPIC) was 1.52 fold enrichment (6-mer frequency, TF over GST control), the binding signal (ELF4) was 1.56 fold enrichment (6-mer frequency, TF over GST control) and the binding signal (ELK4) was 1.56 fold enrichment (6-mer frequency, TF over GST control). The binding signal (ETV2) was 1.75 fold enrichment (6-mer frequency, TF over GST control), the binding signal (ELF3) was 1.32 fold enrichment (6-mer frequency, TF over GST control) and the binding signal (CRX) was 1.81 fold enrichment (6-mer frequency, TF over GST control). For the same sequence, the binding signal (ETV1) was 1.55 fold enrichment (6-mer frequency, TF over GST control).

— PMC7862700, “An all-to-all approach to the identification of sequence-specific readers for epigenetic DNA modifications on cytosine”
